# Screening results deposited in PubChem by National Center for Advancing Translational Sciences (NCATS).
# A selection: hits, their analogues and other compounds. The true share with any hit is near 2.6%.
# HBB splicing: modulators of hemoglobin beta chain splicing; HBB splicing reporter cell assay, activation; EGFP reporter with mutant IVS2-654 intron; response scale: normalised to 500 nM splice-correcting PNA; Potency, µM (highest dose often 46.1 µM), without a hit: top-dose activation, actives largely listed as activators; AID 925; 0.06% of 65,000 active; further: potency means the concentration at half of the fitted maximal effect; 0% is about no effect
#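 Compounds were applied for 2 days to HeLa EGFP-654 cells, 500/well in Optimem with 2% FCS. The reporter's EGFP is disrupted by mis-splicing of beta-globin intron IVS2-654. Readout: summed well GFP fluorescence from 488 nm laser scanning; reference was 500 nM antisense […] 654 PNA.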
# Bst PK mod: alters activity of Bacillus stearothermophilus pyruvate kinase | purified pyruvate kinase, luminescence ATP production; ribose 5-phosphate activator present at AC10 | 1.2% of 51,000 active | Potency, µM; in the data active means potency below about 11 µM; inconclusive means mostly about 12 µM to 25 µM;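 the screen sought inhibitors and activators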;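 further: potency means the concentration at half of the fitted maximal effect; scaled between full activation by ribose 5 phosphate and full inhibition by luteolin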
# FLuc inh: firefly luciferase inhibition; AID 411; Potency, µM (titrated, usually from 57.1 µM), for the others: at the top dose activity change, negative = inhibition, most hits filed as inhibitors; purified firefly luciferase, luminescence, 8 min; 2.2% of 72,000 active; further: potency means the concentration at half of the fitted maximal effect; on the % scale 0 is the no-effect control and ±100 the full control effect; nearly all actives have a fitted effect of over 40% in size
# Target sequence (P08659 whole entry, looked up): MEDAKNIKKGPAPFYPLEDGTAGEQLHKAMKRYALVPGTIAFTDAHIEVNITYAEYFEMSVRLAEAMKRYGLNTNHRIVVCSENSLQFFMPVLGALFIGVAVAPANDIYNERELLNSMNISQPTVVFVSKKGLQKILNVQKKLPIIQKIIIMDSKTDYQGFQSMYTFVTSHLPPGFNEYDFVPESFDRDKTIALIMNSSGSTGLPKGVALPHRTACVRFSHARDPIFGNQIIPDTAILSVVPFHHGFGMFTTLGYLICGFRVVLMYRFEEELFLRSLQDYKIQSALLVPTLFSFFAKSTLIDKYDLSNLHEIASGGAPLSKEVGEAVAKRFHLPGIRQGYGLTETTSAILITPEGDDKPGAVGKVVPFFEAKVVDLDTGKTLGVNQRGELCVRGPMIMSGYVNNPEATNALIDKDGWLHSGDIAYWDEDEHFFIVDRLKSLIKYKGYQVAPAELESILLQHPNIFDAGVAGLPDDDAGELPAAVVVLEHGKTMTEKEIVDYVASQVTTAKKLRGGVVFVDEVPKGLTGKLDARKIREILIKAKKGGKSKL
#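 Luminescence read-out after 8 min at room temperature; enzyme reaction used luciferin plus 10 uM ATP (linear range) in imidazole buffer pH 7.2 with KCl, MgCl2, Tween 20 and BSA. Each sample was run as a titration.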
# GFP derepression: epigenetic modulators derepressing GFP locus in mouse cells; AID 597; mouse C127i GFP locus derepression, cytometry, 30 h; Potency, µM (top dose mostly 46.1 µM), without a hit: at the highest dose GFP derepression (activation); 0.09% of 68,000 active; further: % of control where 0% means no effect
#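 Murine C127i mammary cells carrying a silenced, stably integrated CMV-driven GFP reporter were treated with compound for 30 hours at 37 C. After PBS washes, GFP-positive cells were counted by laser-scanning microplate cytometry.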
# Active calls of the source: *; i = inactive; ? = inconclusive; nt = no result shown; [ ] = remark or other dose. Unless noted, the call rests on the fitted dose curve; in most records, active means well fitted curve in the direction sought with a large enough effect; inconclusive means small, poorly fitted or top-dose-only effect, or another doubt; inactive means no such curve, though single readings can be large; an effect the other way counts as inactive or inconclusive.
SMILES,HBB splicing,Bst PK mod,FLuc inh,GFP derepression
O=C1c2ccccc2NC(c2ccc3c(c2)OCCO3)N1c1ccc2c(c1)OCCO2 (stereo unspecified),3%[1.84 µM],nt,20µM*,0%
Clc1ccc(OCc2nc(-c3ccccn3)no2)c(Br)c1,0%,nt,2.5µM*,5%
CC(C)n1c(-c2ccc(N(C)C)cc2)nc2ccccc21,-1%[57.5 µM],nt,13µM*,-2%
CC(C)c1cc(C(=O)Nc2cccc(Cl)c2)no1,-3%,i,13µM*,1%
Cc1ccc(-n2ncc3c(NCCCOC(C)C)ncnc32)c(C)c1,nt,>11,-2%[25.5 µM],-4%[20.6 µM]
O=C(c1csnn1)N1CCC2(CCCN(c3ccncc3)C2)CC1,2%,nt,2%[11.4 µM],-2%[9.22 µM]
CN(Cc1ccccc1)c1ncnc2c1cnn2-c1ccccc1,-2%,?,13µM*,0%
O=C1/C(=C/Nc2ccc3c(c2)OCO3)CCc2ccccc21,-2%,nt,0.63µM*,3%
CCN(C(=O)Cc1cccs1)c1nnc(-c2cc(OC)c(OC)c(OC)c2)s1,nt,>57,-2%,0%
Cc1c(N=C/C=C/c2ccccc2)cnn1C,-1%[57.5 µM],nt,16µM*,4%
N#Cc1nc(-c2ccc(OCc3ccccc3)cc2)oc1NCc1cccnc1,-3%[0.369 µM],nt,0%,-1%
Cc1cc(C)n(CCOC(=O)c2sc3ccccc3c2Cl)n1,2%,i,16µM*,-3%
Cn1c(SCC(=O)N2CCOCC2)nnc1-c1ccc(Cl)cc1Cl,nt,>26,2%[25.5 µM],5%[20.6 µM]
Cc1ccc2nc(/C(C#N)=N/O)[nH]c2c1,nt,nt,25µM*,-5%
CCC[C@@H]1O[C@@H]2C[C@@H]3[C@@H]4CCC5=CC(=O)C=C[C@@]5(C)[C@H]4[C@H](O)C[C@@]3(C)[C@@]2(C(=O)CO)O1,0%,nt,-4%,1%
CC(=O)N1[C@H](C)C=C[C@]1(Cc1ccccc1)C(=O)NCc1ccc(C)o1,-1%,nt,nt,nt
CC(=O)N1CCc2cc(NC(=O)c3ccc(C)cc3)ccc21,-1%,?,6.3µM*,0%
O=C(Nc1ccc2c(c1)OCCO2)C1CCN(S(=O)(=O)c2cccc3nsnc23)CC1,1%,9.3*,2%,-4%
CN1CCN(c2nc(C(N)=O)cc(-c3ccccc3)n2)CC1,nt,11*,1%[25.5 µM],0%[20.6 µM]
COCCn1c(=O)c2c3c(sc2n(CC(N)=O)c1=O)CCCC3,-1%,>57,1%,0%
Cc1ccc2nc(-c3cccc(NC(=O)c4ccco4)c3)[nH]c2c1,-1%,6.4*,10µM*,-2%
COc1ccc(OCCSc2ncccn2)cc1,8%,nt,25µM*,8%
Cc1nc2cnc(N(C)C)nc2n(-c2ccccc2)c1=O,0%,nt,1%[11.4 µM],-2%[9.22 µM]
Cc1ccc(SCc2cn3c(C)csc3n2)cc1,4%[0.369 µM],nt,16µM*,2%
COc1ccccc1NC(=O)c1ccccc1-c1nc(-c2ccccc2OC)no1,-1%,nt,16µM*,0%
SMILES,HBB splicing,Bst PK mod,FLuc inh,GFP derepression
CCNc1ncc2nc(-c3cccc(C#N)c3)c(=O)n(C)c2n1,3%,nt,-3%[11.4 µM],0%[9.22 µM]
Cc1cc(C(=O)Nc2ccccn2)no1,-1%,>57,-19%,8%
CN(C)c1ccc(-c2nc3ccccc3n2C)cc1,-1%,1.1*,0.63µM*,-1%
O=c1c(-c2cccs2)nc2cnc(Oc3cccc(Cl)c3)nc2n1C[C@H]1CCCO1,1%,nt,0%[11.4 µM],8%[9.22 µM]
Nc1ccc2oc(-c3cc(Br)ccc3Cl)nc2c1,nt,nt,-5%[25.5 µM],6%[20.6 µM]
Cc1ccc(-n2c(SCC(=O)Nc3ccc4c(c3)OCCO4)nnc2-c2ccco2)cc1,-1%,>57,2%,-1%
Nc1nc2c(c(=O)[nH]1)CN(c1ccc(S(N)(=O)=O)cc1)CN2,1%[9.22 µM],nt,3%[11.4 µM],3%[9.22 µM]
CC(C)Cc1cc(C(=O)Nc2ccc3c(c2)OCO3)no1,-1%,nt,7.9µM*,nt
O=C(O)C1CCN(c2nc(-c3ccccc3)nc3c2oc2ccccc23)CC1,3%[0.369 µM],7.4*,1%,-2%
O=c1cc(-c2ccc(O)cc2O)oc2ccccc12,nt,nt,-5%[11.4 µM],-2%[9.22 µM]
CCCCOc1ccc(-c2nnc(-c3ccncc3)o2)cc1,-2%,5.6*,0%,-2%
Cc1ccc2cc3c(N)c(C(=O)N4CCOCC4)sc3nc2c1,nt,11*,13µM*,-2%
COc1ccccc1CN1CCCC2(CCN(C(=O)c3cccn3C)CC2)C1,2%,nt,1%[11.4 µM],-2%[9.22 µM]
Cn1cc(-c2nc3cncnc3n(Cc3ccccc3Cl)c2=O)c2ccccc21,9%,nt,-4%[11.4 µM],0%[9.22 µM]
N=c1nc(N)nc2n1NC(c1ccc(F)cc1)=CS2,nt,3.6*,-26%,1%
COc1ccccc1N=c1oc2cc(O)ccc2cc1C(=O)NCC1CCCO1 (stereo unspecified),nt,2.6*,-7%,1%
O=S(=O)(c1cccc(-c2nc3ccccc3s2)c1)N1CCCC1,0%,>57,-5%,0%
O=C(Nc1ccccc1)Nc1cccc2cccnc12,1%,nt,20µM*,-1%
COc1ccc2sc(NC(C)=O)nc2c1,0%,>11,-27%,-1%
CC(C)OC(=O)CN1CCN(S(=O)(=O)c2cc(Cl)ccc2Cl)CC1,1%,>57,1%,6%
CCCC[C@@H]1C[C@H]1[C@@H](NP(=O)(c1ccccc1)c1ccccc1)c1ccccc1OC,-1%,nt,nt,nt
CN(CC(=O)Nc1ccc(Cl)cc1)CC(=O)Nc1cc(Cl)ccc1C#N,0%[57.5 µM],>57,-2%,-2%
O=C(Nc1ccc(SC(F)F)cc1)C1=COCCO1,0%[57.5 µM],i,25µM*,3%
COc1ccc(-c2cc(C(=O)OCC(=O)N(C)C)c3ccccc3n2)cc1,0%[57.5 µM],9.8*,20µM*,2%
COc1ccc2nc(Nc3nc(C)c(C(C)=O)s3)sc2c1,0%,nt,16µM*,?
SMILES,HBB splicing,Bst PK mod,FLuc inh,GFP derepression
Cc1ccc(-c2nc(C#N)c(N3CCCCC3)o2)cc1,0%,nt,-3%,nt
C[C@@H](C(=O)N[C@@H](CO)Cc1ccccc1)[C@H]1C[C@]1(C)[C@H](NC(=O)OCc1ccccc1)c1ccccc1,0%,nt,nt,nt
O=C(c1cc(C(F)(F)F)cc(C(F)(F)F)c1)N1CCC2(CCCN(c3ccncc3)C2)CC1,4%,nt,1%[11.4 µM],7%[9.22 µM]
COCCn1c(C)cc(C(=O)CSc2nc3ccccc3o2)c1C,2%[57.5 µM],nt,7.9µM*,-5%
CCN1/C(=C/C(=O)c2ccco2)Sc2ccccc21,-1%,i,25µM*,2%
C=CCNc1nc(N)c(C(=O)Nc2cc(C)on2)s1,-1%,nt,20µM*,3%
CCOc1ccc(-n2c(-c3ccco3)n[nH]c2=S)cc1,0%[0.369 µM],9.4*,-7%,6%
CN1C(=O)c2ccc(N(C)C)cc2C1=O,nt,>26,-1%[25.5 µM],0%[20.6 µM]
Nc1ccc(-c2nc3c(Cl)c(N)ccc3[nH]2)cc1,-1%,i,16µM*,1%
O=C(Nc1ccc2nc(-c3ccco3)[nH]c2c1)c1ccco1,nt,10*,13µM*,-1%
